# Screening data (PubChem BioAssay)
# esBAF inh = SWI/SNF esBAF complex inhibition | mouse ES cells, Bmi1-luciferase knock-in reporter, 24 h; 100% = twice the neutral-well signal | reporter increase, % at 12.5 µM | actives 2% (n = 350,000) | AID 602393; in the data active = activation above about 40%; inconclusive = no clear call, values can overlap the other calls;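 also: a rise in the Bmi1 reporter signal indicates esBAF inhibition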
# Wnt act = activators of Wnt/beta-catenin signaling; Wnt/beta-catenin reporter cell assay, activator, plate reader; actives 1.2% (n = 300,000); activation, % at 9.35 µM; in the data active = activation above about 30%, passing the limit was not always enough; inconclusive = no clear call, values can overlap the other calls
# Vif imaging = inhibitors of HIV Vif; actives 0.35% (n = 340,000); HEK293T cells, Vif self-association by quenched fluorescence, imaging, 24 h; inhibition, % at 7.49 µM; AID 602346; in the data active = inhibition above about 50%, passing the limit was not always enough; inconclusive = no clear call, values can overlap the other calls; inactive = below about 31%
# N-glyco inh = blocks N-linked glycosylation in D54 reporter cells | D54 ERlucT glycosylation luciferase reporter, 24 h; percent of 100 nM tunicamycin response | reporter increase, % at 12.5 µM | actives 0.23% (n = 360,000);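 active = mean luciferase reporter signal, scaled so untreated is 0 and the glycosylation-blocking control 100, at or above a set limit in every replicate; inconclusive = mean reaches the limit but not every replicate does; inactive = mean below the limit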;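 also: luciferase carries N-glycosylation sites so blocking glycosylation raises the light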
# MITF TRPM1 HTS = MITF TRPM1 promoter activation in melanoma cells. SK-MEL-5 TRPM1-promoter luciferase, 24 h; % of positive control, neutral wells = 0. activation, % at 12.5 µM. actives 0.75% (n = 300,000);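 active = mean activation of at least 80% with every replicate also reaching 80%; inconclusive = mean reaches 80% but some replicate falls short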
# PfHsp90 yeast 2 = growth inhibition of yeast expressing Plasmodium Hsp90 | S. cerevisiae expressing PfHsp90, BacTiter-Glo ATP, 48 h; yeast lacking PDR1 and PDR3 efflux regulators | inhibition, % at 9.4 µM | actives 0.32% (n = 310,000);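 active = every replicate shows inhibition above about 80%, whatever the replicate mean, limit read from the data; inconclusive = mean inhibition reaches the set limit but some replicate falls short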
# Hits are given with their value; i = inactive; ? = inconclusive; nt = no result shown. An excerpt weighted towards active compounds, which were near 3% of everything screened.
SMILES,esBAF inh,Wnt act,Vif imaging,N-glyco inh,MITF TRPM1 HTS,PfHsp90 yeast 2
COc1ccc2c(c1)O/C(=C\c1sccc1C)C2=O,42.0,nt,i,i,i,i
COc1ccc2cc(CCC(C)=O)ccc2c1,58,i,i,i,108,i
CCCCCc1cc(=O)c2ccccc2o1,50,i,i,i,i,i
S=c1nc2ccccc2c2nc(-c3ccccc3Br)[nH]n12,i,i,nt,i,i,i
COc1cc(CNc2ccc3[nH]c(=O)[nH]c3c2)ccc1OCc1ccc(C)cc1,55,44,i,i,i,i
O=c1cc(CO)oc(C(Nc2ccccn2)c2ccc(F)cc2)c1O (stereo not drawn),nt,nt,i,i,i,i
Cc1ccc(NC(=O)c2cc3ccccc3o2)nc1,nt,65,i,i,i,i
Fc1ccccc1CSc1nnc(-c2ccccc2)o1,i,68,i,i,103,i
O=C(NCc1ccccc1)c1cc(C2CCCCN2S(=O)(=O)c2cccc3cccnc23)on1 (stereo not drawn),i,i,i,i,nt,nt
CCCCCCCNC1=CC(=O)CC(c2ccccc2)C1 (stereo not drawn),nt,i,i,i,i,i
COc1ccc(-c2cc(C(=O)Nc3cnn(Cc4ccccc4C)c3)no2)cc1OC,i,i,86.2,i,i,i
CC(C)C(NC(=O)c1c(F)cccc1F)C(=O)NCc1ccc(S(=O)(=O)N2CCOCC2)cc1 (stereo not drawn),i,i,i,i,i,i
CSc1ccc(C2c3[nH]c4ccccc4c3CCN2C(=O)c2ccnn2C)cc1 (stereo not drawn),nt,42,i,i,i,i
Cn1c(CC(=O)NNC(=O)c2cccnc2)nc2ccccc21,i,i,i,i,i,i
COc1cccc(/C=C2\CC(C)Cc3c2nc2ccccc2c3C(=O)O)c1OC (stereo not drawn),i,i,i,i,nt,i
Cc1ccc(/C=N\Nc2cn[nH]c(=O)c2Cl)cc1,53,i,i,i,i,i
CCc1cc2cc(C(=O)Nc3ccccc3F)sc2s1,i,i,i,i,i,i
CCN1C(=O)/C(=C2/Sc3ccccc3N2CC)SC1=S,i,i,i,i,i,i
C=CCn1c(-c2cc(-c3ccccc3)sc2N)n[nH]c1=S,nt,41.0,i,i,nt,i
O=C(/C=C/c1ccccc1)NC(=O)c1ccccc1O,?,i,i,i,i,i
O=C(CSc1n[nH]c(-c2ccccc2Cl)n1)NC1CCCCC1,i,i,i,i,i,i
COc1cc(Cl)ccc1OCc1cc(C(=O)N(C)CCc2cnn(C)c2)no1,88.1,i,i,i,i,i
O=C(Nc1cccc2ccccc12)c1ccccc1,51.4,i,i,i,i,i
O=C1Cc2c([nH]c3ccc(Br)cc23)-c2ccccc2N1,nt,96,i,i,nt,i
C(=N\Nc1nc2ccccc2[nH]1)/c1cccc2cccnc12,nt,37.3,i,i,nt,i
SMILES,esBAF inh,Wnt act,Vif imaging,N-glyco inh,MITF TRPM1 HTS,PfHsp90 yeast 2
CCCCCn1cnc2sc(-c3ccccc3)cc2c1=O,82,i,i,i,107,i
O=C(O)c1cnn2cc(-c3[nH]ncc3[N+](=O)[O-])cnc12,nt,i,i,i,i,i
COc1cccc(C(=O)Nc2ccccc2C(=O)N2CCCC2)c1,i,i,i,i,i,i
CC(=O)c1ccc(OCC(O)CN2CCN(CCN3C(=O)c4cccc5cccc(c45)C3=O)CC2)cc1 (stereo not drawn),nt,nt,i,56.1,i,i
COc1ccc(CC(N)c2csc(NC(=O)c3cc(C(C)(C)C)oc3C)n2)cc1 (stereo not drawn),53.5,i,i,i,nt,nt
O=C(Nc1cccc2ccccc12)c1ccc(F)cc1,i,i,i,i,i,i
COC(=O)c1ccc(N=NNc2ccccc2)cc1,i,nt,i,i,i,i
CSc1nc(C)c2c(n1)N(c1ccc(F)cc1)CC2,i,nt,i,i,i,i
CC(=O)c1c(C)[nH]c(C(=O)Nc2nc(-c3ccccc3)c(C)s2)c1C,nt,nt,i,i,111,i
CC(C(=O)Nc1ccc2c(c1)OCCO2)n1nnc(-c2ccccc2)n1 (stereo not drawn),nt,i,i,i,i,i
Clc1ccc(-n2nnc(-c3ncc[nH]3)n2)cc1Cl,62,i,nt,i,?,i
Cc1ccccc1C(=O)Nc1cccc(N)c1,i,nt,i,i,i,i
O=C(CCCOc1ccccc1)Nc1ccc(S(=O)(=O)Nc2ccccn2)cc1,nt,nt,i,i,i,i
CCOC(=O)N/N=C/c1ccc(Oc2ccccc2)cc1,i,i,i,i,i,i
Cc1cccc(CCNC(=O)CCc2c(C)nc3ncnn3c2C)c1,nt,nt,nt,nt,i,i
COc1ccc2c(c1)[C@H]1[C@H](CO2)[C@H](c2ccccc2)[C@]2(C)C(=O)Nc3ccccc3C(=O)N12,i,i,i,67,i,i
CC(C)(C)C1CCC(C(=O)Nc2nccs2)CC1 (stereo not drawn),53,i,i,i,nt,i
O=C(Nc1sc(-c2ccccc2)cc1C(=O)O)c1ccccc1,nt,34,i,i,i,i
Cc1cc2oc(=O)cc(CN(C)Cc3ccccc3)c2cc1C,48,i,nt,i,nt,nt
CSc1ncccc1C(=O)NCCc1ccccc1F,i,i,i,i,i,i
Cc1cc(C)cc(NC(=O)C2CCCCN2S(=O)(=O)c2ccccc2)c1 (stereo not drawn),i,i,i,i,nt,nt
Cc1ccc(N2CC(c3nc4ccccc4n3C)CC2=O)cc1 (stereo not drawn),i,i,i,i,i,i
COc1ccc(-c2cc3nc4ccccc4n3c(N)c2C#N)cc1,nt,i,i,i,113.7,i
Cc1ccc(NC(=O)c2noc3c2CCC3)cc1C,nt,32.7,i,i,i,i
CN(C)CCOc1ncnc2c1oc1ccccc12,i,nt,i,i,i,i
COc1ccc(S(=O)(=O)N(C)C[C@@H]2Oc3ccc(NS(=O)(=O)c4ccc(Cl)cc4)cc3CC(=O)N([C@@H](C)CO)C[C@H]2C)cc1,i,nt,nt,nt,nt,nt
COC(=O)c1ccc(CN2CCCC(CNC(=O)Cc3ccc(OC)cc3)C2)cc1 (stereo not drawn),i,36,i,i,nt,i
COCCN(C(=O)COC(=O)c1cccnc1Cl)c1c(N)n(Cc2ccccc2)c(=O)[nH]c1=O,i,i,i,i,i,nt
O=C(NNC1=C(C(=O)C(F)(F)F)CCC1)c1ccc(Br)cc1,i,nt,nt,i,i,130
